# Bioassay records from PubChem.
# HCV inh – inhibitors of hepatitis C virus infection; actives 3.4% (n = 340,000); Huh7.5.1 HCVcc-Cre infection, luciferase reporter, 44 h; AID 651820; Potency, µM (doses to about 41.8 µM), for inactives: top-dose activity change, negative = inhibition, most hits filed as inhibitors; note: potency is the fitted concentration of half-maximal effect
#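 HCVcc-Cre virus at an moi near 0.5 was added right after compound to cells cultured 4 h from seeding (1,000 cells/well). Luciferase activity was determined 44 h later, 15 min after substrate addition at RT.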
# HCMV antiviral – human cytomegalovirus inhibition. HFF cells, HCMV-luciferase reporter, 72 h; hits give low values. AID 1259415. actives 4.5% (n = 410,000). activity change, negative = inhibition, % at 57.5 µM; in the data active = activity change below about -60%; inconclusive = no clear call, values can overlap the other calls; inactive = above about -39%
#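 Two compound doses tested in HFFs infected with HCMV-luciferase, MOI 1 PFU/cell, 72 h at 37C. Lysate luminescence read with OneGlo; data normalized against buffer-only and 10uM Salinomycin inhibitor controls.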
# Pf growth 96h – inhibits malaria parasite growth, 96 h; P. falciparum luciferase reporter growth, 96 h; AID 504834; actives 6.9% (n = 320,000); Potency, µM (series often up to 28.7 µM), inactives show top-dose activity change, negative = inhibition, most hits filed as inhibitors; note: potency is the fitted concentration of half-maximal effect
#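 Erythrocytes infected with luciferase-expressing P. falciparum were dispensed at 2% hematocrit and 0.05% parasitemia (final), then incubated with compounds 96 hours at 37 C in 5% CO2. Luminescence after detection reagent addition reported growth.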
# Pf growth 48h – inhibits P. falciparum growth in the first generation, 48 h; Potency, µM (doses to about 28.7 µM), inactives show at the top dose activity change, negative = inhibition, most hits filed as inhibitors; actives 5.9% (n = 310,000); P. falciparum luciferase growth in erythrocytes, 48 h; AID 504832; note: potency is the fitted concentration of half-maximal effect
#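 Read-out is firefly luciferase luminescence from an integrated reporter in P. falciparum, so falling signal marks reduced parasite growth. Infected erythrocytes were at 2% hematocrit and 0.1% parasitemia (final) in Albumax-supplemented RPMI 1640.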
# LASV entry inh – Lassa virus entry inhibition. Lassa virus pseudotype entry inhibition, cell reporter. Potency, µM (titrated, usually from 37.9 µM), for the others: top-dose activity change, negative = inhibition, actives largely listed as inhibitors. actives 1.2% (n = 300,000). AID 540256; calls by dose curve; tested in HEK293 cells; note: potency is the fitted concentration of half-maximal effect; nearly all actives have a fitted effect of over 50% in size
# MARV entry inh – inhibitors of Marburg virus binding or cell entry. Marburg virus pseudotyped entry inhibition, cell reporter. Potency, µM (doses to about 37.8 µM), for inactives: at the highest dose activity change, negative = inhibition, actives largely listed as inhibitors. actives 1.8% (n = 300,000). AID 540276; calls by dose curve; tested in HEK293 cells; note: potency is the fitted concentration of half-maximal effect
# The depositor's hits bear a star; ? = inconclusive; nt = not tested or not shown; + = active, no number; [ ] = dose if it differs, or a comment. Sampled rows, rich in hits. Any-hit rate of the full collection: about 14%. Unless noted, calls come from the whole dose curve; as a rule, active = well fitted inhibition curve with a large enough effect; inconclusive = small, poorly fitted or top-dose-only effect, or another doubt; inactive = no such curve, though single readings can be large or run the other way. % is set by controls: 0 for no effect and ±100 for the full control effect.
SMILES,HCV inh,HCMV antiviral,Pf growth 96h,Pf growth 48h,LASV entry inh,MARV entry inh
O=C1NC(=O)C2(CCCCC2)N1,?,-6,nt,nt,-8%,2%
Clc1cccc(Nc2nc(-c3cccnc3)cs2)c1,2.8µM*,75,36%,?,nt,nt
COCCNC(=S)N(CCc1c(C)[nH]c2ccc(OC)cc12)Cc1ccco1,?,-11,245%,9.3µM*,?,?
COC(=O)C1=C(C(=O)OC)[C@@H]2N(C)c3ccccc3[C@@]23C[C@@H](C(=O)OC)N(C(=O)Nc2cccc(C#N)c2)C3=N1,nt,nt,nt,nt,nt,27%[14.2 µM]
Cc1ccc(-n2ncc(C(=O)N3CCN(c4ccccc4F)CC3)c2C2CCN(C(=O)OC(C)(C)C)CC2)cc1C,nt,+,nt,nt,?,nt
CCNc1nc2c(c(=O)[nH]c(=O)n2C)n1CC(C)C,12%,39,17%,18%,nt,nt
COc1ccc(S(=O)(=O)N2CCCC(C(=O)NCc3ccncc3)C2)cc1Cl (stereo not drawn),-25%,-66*,51%,-8%,16%,-5%
COCCCNCCCCOc1ccc(Br)cc1C,11µM*,-5,-42%,-18%,?,13µM*
Cc1ccc(C(=O)Nc2ccccc2C(=O)O)cc1S(=O)(=O)NCc1ccccc1,8%,-10,96%,10%,nt,nt
Cc1cccc(NC(=O)CCCC(=O)OC(C)C(=O)c2ccccc2)c1 (stereo not drawn),6%,12,?,-11%,-2%[46.1 µM],?
CN(C)CCCN(C(=O)c1ccc(Br)s1)c1nc2ccc(F)cc2s1,nt,28,nt,nt,18%[46.1 µM],nt
O=C(CSc1nccc(=O)[nH]1)Nc1cc(C(F)(F)F)ccc1N1CCOCC1,18%,-9,1%,23%,2%,10%
CCc1ccc(C(=O)c2cn(CC(=O)Nc3ccc4c(c3)OCO4)c3ccc(Cl)cc3c2=O)cc1,nt,-6,nt,nt,16%[46.1 µM],11%[46.1 µM]
Cc1nc(N)[nH]c(=O)c1CCCNc1ccc(CCC2(CCl)OCCO2)cc1,15%,8,nt,nt,?,?
CNC(=S)N1N=C(c2ccc(OC)cc2)CC1c1ccc(Cl)cc1Cl (stereo not drawn),3%,-21,5.9µM*,12µM*,?,?
COc1ccc(S(=O)(=O)N2CCOCC2)cc1NC(=O)c1ccc(Cl)cc1,65%,5,8.3µM*,-12%,2%,2%[46.1 µM]
O=C(Nc1ccccn1)C1CCN(C(=O)c2ccc(Cl)cc2)CC1,nt,-17,nt,nt,nt,nt
COc1ccc(CC2(CO)CCN(C(C)Cc3ccc(Cl)cc3)CC2)cc1 (stereo not drawn),?,-9,8%,12µM*,-28%[46.1 µM],?
COc1ccccc1Cc1c(C(C)(C)C)nc2c(C)cc(Br)cn12,nt,-12,nt,nt,nt,nt
Cc1c(C)n(Cc2ccccc2)c2ncnc(N)c12,10µM*,-60*,?,-4%,-4%,-11%
O=S(=O)(Nc1ccc2c(c1)nc1n2CCN(Cc2ccccc2)C1)c1ccc(Cl)cc1,11µM*,45,38%,9.3µM*,-18%,-3%
N#Cc1nc(Cc2ccccc2)oc1N1CCN(c2cccc(Cl)c2)CC1,-9%,19,18%,-17%,-28%,0%
O=C(NNc1nc(-c2ccccc2)cs1)c1ccc(F)cc1,-19%,-80*,9.3µM*,12µM*,10%,-1%
COc1ccc(C(C(=O)NC2CCCCC2)N(Cc2ccco2)C(=O)CNC(=O)c2ccco2)cc1 (stereo not drawn),11%,-8,nt,nt,3%,-3%
COc1ccc(C2/C=C\CN(S(=O)(=O)c3ccc(-c4ccccc4)cc3)CC(=O)N2Cc2ccc(F)cc2)cc1 (stereo not drawn),-19%,1,4.7µM*,12µM*,nt,nt
SMILES,HCV inh,HCMV antiviral,Pf growth 96h,Pf growth 48h,LASV entry inh,MARV entry inh
COc1ccccc1-n1ccnc1SCC(=O)NC1CCCC1,?,63,-13%,-5%,nt,5%[46.1 µM]
CCc1nc2ccc(C(=O)NCCNC(C)=O)cn2c1N(C)Cc1ccc(OC)cc1,nt,13,nt,nt,nt,nt
O=C(O)c1ccccc1C(=O)N1CCc2c([nH]c3ccccc23)C1C(F)(F)F (stereo not drawn),1%,4,-11%,-7%,-24%[46.1 µM],-19%[46.1 µM]
CO/N=C(/COc1ccc(F)cc1)c1ccc(OC)cc1,6%,-103*,0%,nt,-21%,?
CN1/C(=C\C(=O)Nc2ccc(Br)cc2)C(C)(C)c2ccccc21,-33%,9,24%,-5%,?,0%
O=C(/C=C/c1ccc(Cl)cc1Cl)c1nc2ccccc2[nH]1,18%,-9,37%,?,-18%,-38%
COc1ccccc1OCCNC(=O)c1cc(C2CC2)nc2c1cnn2C(C)C,1.3µM*,-16,10µM*,?,-10%,12%
CC1C=CCC2C(=O)N(c3cccc(C(=O)NCCc4ccccc4)c3)C(=O)C12 (stereo not drawn),-4%,-61*,6%,-4%,nt,nt
CC(=O)Nc1ccc(-c2noc(-c3csc([C@@H]4C[C@H](O)[C@@H](CO)O4)n3)n2)cc1,nt,3,nt,nt,nt,nt
Nc1ncnc2nc[nH]c12,-21%,?,12%,7%,nt,nt
Cc1ccc(SCc2nc(N)nc(Nc3ccccc3C)n2)cc1C,13µM*,-101*,?,0%,nt,nt
Cc1cccc(CSc2nc(-c3cccs3)ccc2C#N)c1,nt,-2,nt,nt,?,-15%[46.1 µM]
CCCCC(=O)Nc1nc(C)c(-c2csc(Nc3cc(OC)ccc3OC)n2)s1,10µM*,-33,?,1µM*,nt,nt
COC(=O)c1ccc(NC(=O)c2cccc(N3C(=O)C4C5C=CC(C6CC56)C4C3=O)c2)cc1 (stereo not drawn),5µM*,-40,?,20%,?,?
COc1ccc(-c2noc(C3CCCN(C(=O)c4cccc(F)c4)C3)n2)cc1 (stereo not drawn),?,-22,24%,-1%,?,?
C=CCNCc1ccccc1[N+](=O)[O-],11%,17,56%,27%,nt,nt
CCC(=O)Nc1cc(C(=O)OC(C(=O)c2ccc(C)c(C)c2)c2ccccc2)ccc1C (stereo not drawn),-20%,-2,1.7µM*,12µM*,-15%,?
Cc1nn(Cc2ccc(Cl)c(Cl)c2)c(C)c1NC(=O)c1cc(-c2ccc3c(c2)OCO3)on1,?,-73*,65%,-16%,?,6.5µM*
Cc1ccc(S(=O)(=O)n2nc(-c3cccnc3)nc2N)cc1,-2%,2,5%,18%,?,8%
COc1ccc2c(c1)OC[C@H]1[C@H]2N2C(=O)c3cc(OC)c(OC)cc3NC(=O)[C@@]2(C)[C@H]1c1ccccc1,7.1µM*,-15,6.6µM*,2.3µM*,nt,nt
O=C(/C=C/c1ccco1)NC(=S)Nc1ccccc1N1CCOCC1,-2%,72,?,13µM*,-29%,-27%
S=C(Nc1ccccc1Cl)N(CCCN1CCOCC1)Cc1ccccn1,-1%,-9,-28%,-21%,-1%,0%[46.1 µM]
CCN=C1NN=C(c2ccc(C)cc2)CS1,-20%,11,-48%,63%,?,?
